The record followed here is PubChem BioAssay AID434955 (Southern Research Specialized Biocontainment Screening …, 2010).

Among all 330,000 compounds or so, about 880 (0.27%) were called active. Inconclusive results (about 1%) are left out. No rule for the calls is given here. A selection follows.

The assay in a line: beta-lactam sensitization of Mtb H37Rv, H37Rv (AID 434955).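 Also: growth measured after seven days incubation then overnight dye step; 0% = bacteria only wells and 100% = bacteria with antibiotic.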 The conditions noted are these: M. tuberculosis H37Rv growth with meropenem, percent inhibition, at 25 µM.
The mark [1] stands for this setting: measured here: primary screen without meropenem.

On to `CCCCNC(=O)Cn1nc(C)c(S(=O)(=O)N2CCOCC2)c1C`, for which the inhibition (stronger effect = higher value) is -4.34% (inactive) and the inhibition under setting [1] is -4.6%.
For `Fc1ccc(N2N=C(c3cccs3)CC2c2ccco2)c(F)c1` (stereo not given) the same measures were 35.4% (inactive) and 9.4%.
In the same order, the values of `Cc1ccc(N(CC(=O)NC2CCCCC2)C(=O)CCCC(=O)Nc2ccccn2)c(C)c1` are -1.33% (inactive) and -1.01%.
`CCSC1=NCCN1C(=O)c1ccc(S(=O)(=O)N(CC)CC)cc1`: the inhibition is 6.44% (inactive) (stronger effect = higher value) and 0.45% under setting [1].
As for `COc1ccccc1-c1oc2ccccc2c1C#CCCCCO`, the inhibition was 10.7% (inactive) (stronger effect = higher value) and 7.25% under setting [1].
In the same order, the values of `CC(C)OC(=O)CN1CCN(c2ccc(Cl)cc2)CC1` are -3.97% (inactive) and -7.14%.
For `O=C(Nc1cccnc1)c1noc2c1CCCCC2` the same measures were 2.93% (inactive) and -8.89%.
For `COc1ccc(S(=O)(=O)N2CCCCC2)cc1NC(=O)c1cc([N+](=O)[O-])ccc1N1CCOCC1` the same measures were -11.2% (inactive) and -3.23%.
Consider `COC(=O)CC(=O)N1CCN(c2ccc(Cl)c(Cl)c2)CC1`, for which the inhibition (stronger effect = higher value) is -8.83% (inactive) and the inhibition under setting [1] was 97.6%.
For `Cc1cccc(NC(=O)C(C)N2C(=O)C3C4CC(C(Br)C4Br)C3C2=O)c1` (stereo not given) the same measures were -22.1% (inactive) and -16.2%.
For `CC(C)c1ccc(NC(=O)CCN2C(=O)c3ccc([N+](=O)[O-])cc3C2=O)cc1`, the inhibition runs as follows: (stronger effect = higher value) -2.88% (inactive); under setting [1], -6.43%.
`Cc1nc(COc2cccc(Cl)c2)sc1C(=O)/C=C/N(C)C`: the inhibition by setting is: (stronger effect = higher value) -4.65% (inactive); under setting [1], -0.85%.
In the same order, the values of `C/C(=N/NC(=O)CSc1ccccn1)c1ccc([N+](=O)[O-])cc1` are -3.17% (inactive) and 6.64%.
For `O=C(NC(=O)c1ccccc1)Nc1ccccc1O` the same measures were 0.65% (inactive) and 3%.
For `O=C1[C@@H]2C(c3cccnc3)=NO[C@@H]2C(=O)N1c1ccc(Cl)cc1Cl` the same measures were -5.66% (inactive) and 0.68%.
For the compound `C[C@@H]1C[C@@H]2O[C@H]2/C=C\C=C\C(=O)Cc2c(Cl)c(O)cc(O)c2C(=O)O1`, the inhibition was 29.7% (inactive) (stronger effect = higher value) and 18.4% under setting [1].
For `CCc1ccc2[nH]c(=O)c(Cc3ccccc3)c(O)c2c1` the same measures were -0.83% (inactive) and -2.95%.
For `O=C(C1CCCN1S(=O)(=O)c1ccc(Br)cc1)N1CCOCC1` (stereo not given) the same measures were -1.22% (inactive) and 0.94%.
In the same order, the values of `Cc1c(NC(=O)C(C)OC(=O)c2cc3c4ccccc4n(C)c3s2)c(=O)n(-c2ccccc2)n1C` (stereo not given) are 4.17% (inactive) and 3.63%.
`O=C(CSC1CC(=O)N(CCc2ccccc2)C1=O)Nc1ccc(Cl)cc1` (stereo not given): the inhibition by setting is: (stronger effect = higher value) -1.52% (inactive); under setting [1], -3.81%.
For `CCOc1ccc(C(O)Cn2c(=N)n(CCN3CCCCC3)c3ccccc32)cc1` (stereo not given) the same measures were 8.31% (inactive) and 3.41%.
For `O=S(=O)(Nc1ccc(Cl)cn1)c1cnc(Cl)c(Br)c1` the same measures were -1.47% (inactive) and -1.06%.
In the case of `Cc1cc(NC(=O)OC(C)C)ccc1-c1ccc(NC(=O)OC(C)C)cc1C`, the inhibition (stronger effect = higher value) is 0.85% (inactive) and the inhibition under setting [1] was -5.74%.
For `CCNC(=O)CC1C(=O)N(c2ccc(OC)cc2)C(=O)N1CCOC` (stereo not given) the same measures were 7.04% (inactive) and -0.36%.
For `COC(=O)Cc1ccc(NC(=S)NCc2ccco2)cc1` the same measures were -6.59% (inactive) and 47.6%.
Take `Cc1cccc([C@@H]2[C@@H]3C(=O)N(C)C(=O)[C@@H]3[C@@H]3C(=O)Nc4ccccc4C(=O)N23)c1`: the inhibition is, setting by setting: (stronger effect = higher value) -6.47% (inactive); under setting [1], -0.42%.
In the same order, the values of `O=C1c2ccccc2C(=O)N1CCOc1ccc(F)cc1` are -2.05% (inactive) and -1.56%.
In the same order, the values of `Cn1cc(CCC(=O)N2CCCC(C(=O)c3ccc(C(C)(C)C)cc3)C2)cn1` (stereo not given) are 0.49% (inactive) and 4.84%.
For `CCSCc1nc(N)nc(NCCc2ccccc2)n1`, the inhibition (stronger effect = higher value) is 0.44% (inactive) and the inhibition under setting [1] came out at 4.31%.
For `CC(C)(C)C1CCc2c(sc3nc(SCC(N)=O)nc(N)c23)C1` (stereo not given) the same measures were 99.1% (inactive) and 99.3%.
In the same order, the values of `Brc1ccc(Nc2c3c(nc4ncnn24)CCC3)cc1` are -0.68% (inactive) and -2.17%.
`O=C(NCC(=O)N1CCN(c2ccccc2O)CC1)c1ccc2ccccc2c1`: the inhibition reads like this: (stronger effect = higher value) 10.4% (inactive); under setting [1], 3.65%.
Take `CCN(CCn1cccn1)C(=O)CC1C(=O)NCCN1Cc1cccc(OC)c1OC` (stereo not given): the inhibition (stronger effect = higher value) is -2.12% (inactive) and the inhibition under setting [1] came out at 0.4%.
In the same order, the values of `CC(C)CCN1CCN(Cc2cn[nH]c2C2CCCCC2)CC1CCO` (stereo not given) are -6.26% (inactive) and 2.27%.
In the same order, the values of `CC(=O)C[C@@H](O)CC(=O)[C@H]1OC(=O)CCCCCCc2ccccc21` are 1.26% (inactive) and -0.35%.
For `C[C@H](CO)N1C[C@H](C)[C@@H](CN(C)S(=O)(=O)c2ccc(F)cc2)Oc2c(NC(=O)Nc3ccccc3)cccc2C1=O` the same measures were 5.19% (inactive) and 4.04%.
Turning to `CC1=CC(=O)C=CC1(C)C(Cl)(Cl)Cl` (stereo not given), the inhibition by setting is: (stronger effect = higher value) -0.23% (inactive); under setting [1], 1.78%.
For `CCC(C)NCC(=O)Nc1ccc([N+](=O)[O-])cc1C(=O)Nc1ccccc1F` (stereo not given) the same measures were -6.32% (inactive) and 3.29%.
For `CC1CC(C)CN(S(=O)(=O)c2cccc(C(=O)N3C(=O)c4cccc(N)c4C3=O)c2)C1` (stereo not given) the same measures were -7.74% (inactive) and -0.88%.
In the same order, the values of `Cc1c(C)c(C)c(S(=O)(=O)N2CCC3(CC2)OCCO3)c(C)c1C` are -2.23% (inactive) and -3%.
Consider `C[C@H]1CN([C@@H](C)CO)C(=O)Cc2cc(NS(C)(=O)=O)ccc2O[C@@H]1CN(C)CC1CC1`, for which the inhibition was -11.2% (inactive) (stronger effect = higher value) and 2.75% under setting [1].
In the case of `Cc1ccc2nc(-c3ccc(NC(=O)CN(C)S(=O)(=O)c4ccccc4)cc3)sc2c1`, the inhibition reads like this: (stronger effect = higher value) 11.9% (inactive); under setting [1], 3.33%.
In the same order, the values of `CCOC(=O)c1ccc(NC(=O)c2ccc(NC(=O)C3CCCO3)cc2)cc1` (stereo not given) are 79.3% (inactive) and 83.3%.
For `CCn1c(/C=N/NC(=O)c2ccc(OC)cc2)nc2ccccc21` the same measures were 99.1% (inactive) and 99.4%.
For `O=C(Nc1ccc(F)cc1F)N1CCCN(CCOc2ccccc2)CC1` the same measures were -1.99% (inactive) and -0.11%.
On to `CSc1sc(C(=O)NNC(=O)c2ccc(Cl)cc2)c2c1C=CCC2`, for which the inhibition is, setting by setting: (stronger effect = higher value) -5.38% (inactive); under setting [1], 4.57%.
In the same order, the values of `Cc1oc2c(F)c(F)c(F)c(F)c2c1S(=O)(=O)Nc1cccc(C(F)(F)F)c1` are 5.72% (inactive) and 5.66%.
Take `Cc1ccc(NC(=O)c2nc[nH]c2C(=O)N2CCCCC2)c(C(=O)c2ccccc2)c1`: the inhibition is, setting by setting: (stronger effect = higher value) 9.07% (inactive); under setting [1], 12.6%.
In the same order, the values of `O=C1NC(c2ccccc2)CCC1(Cl)Cl` (stereo not given) are 0.94% (inactive) and 1.7%.
For `COc1ccc(C)cc1NC(=O)C(OC(=O)c1cccc(S(=O)(=O)N(C)c2ccccc2)c1)c1ccccc1` (stereo not given) the same measures were -1.94% (inactive) and 9.6%.

Usually inhibition stands for the change of the read-out against control, counted positive when it falls.
